# According to PubChem BioAssay:
# How the values were obtained:
# [1] = inhibitors of PAF-induced NFkB signaling in CF airway cells, dose response, cell-based, uHTS hits, panel, cytotoxicity readout (AID 624344); conditions: CF bronchial epithelial cells, PAF-induced NFkB reporter inhibition, with PAF, run 1; at 79 µM (top of the series) unless noted
# [2] = as above; conditions: CF bronchial epithelial cells, PAF-induced NFkB reporter inhibition, with PAF, run 2; at 79 µM (top of the series) unless noted
SMILES,inhibition [1],inhibition [2]
CCc1cc(SC#N)cc(C)c1NC(=O)CCl,107%,99.9%
Nc1ncc(-c2ccccc2)c(-c2ccc(O)cc2O)n1,100%,112%
CC(C)CNC(=O)c1coc(=O)c(Br)c1,86%,63.6%
CN(C)/C=C/C(=O)c1ccc2noc(-c3ccccc3)c2c1,118%,105%
O=S(=O)(CC(CN1CCCC1)N1CCCC1)c1ccc2ccccc2c1 (configuration not stated),96.4%,92.7%
COc1ccccc1Cn1c(=O)c2ccccc2n2c(Sc3ncnc4sccc34)nnc12,101%,113%
CCCCCCc1cc2cc(C(=O)Nc3ccccc3OC)c(=O)oc2cc1O,2.45%,66.2%
CCOC(=O)c1c(C)c2c(=O)[nH]cnc2n1-c1ccccc1,110%,104%
C=CC(=O)Nc1cccc(Oc2ncnc3[nH]cc(-c4cnc5ccccc5c4)c23)c1,102%,109%
Cc1c(O)ccc2c(-c3ccccc3)cc(=O)oc12,105%,114%
NC(c1csc(NC(=O)Nc2cccc(Cl)c2)n1)c1ccccc1Cl (configuration not stated),96.3%,101%
CCOC(=O)C1(C(=O)OCC)COC(=O)C1CN1Cc2cc3ccccc3nc2C1 (configuration not stated),65.1%,65.6%
O=C(c1nnsc1S(=O)(=O)c1ccc(Cl)cc1)N1CCOCC1,96%,85.4%
CCCN(CC)c1ncnc2[nH]ncc12,106%,108%
OCCN1CCN(c2ncnc3ccc(Br)cc23)CC1,95.4%,107%
CCN1CCN(Cc2ccc(NC(=O)c3ccc(C)c(NC(=O)c4csc(-c5ccncc5)n4)c3)cc2C(F)(F)F)CC1,107%,101%
O=C(COC(=O)c1ccc2[nH]c3c(c2c1)CCCC3)Nc1ccccc1Cl,65.7%,69.7%
Cc1ccc(NC(=O)Nc2cccc([N+](=O)[O-])c2)cc1F,102%,113%
CC(=O)OC1CCC2(C)C(CCC3C4CC=C(C(C)=O)C4(C)OC(=O)CC32)C1 (configuration not stated),99.2%,104%
COc1ccc(N=Cc2cc3c(cc2O)OC(N)=C(C#N)C3c2ccccc2)cc1 (configuration not stated),76.8%,47.7%
Cc1c(Cl)cccc1NC(=O)CSc1nc2ncc(Cl)cc2[nH]1,98.5% [at 19.8 µM],98.7%

SMILES,inhibition [1],inhibition [2]
Nc1ncnc(Sc2ccc(Cl)cc2)c1[N+](=O)[O-],101%,85.6%
C=CCSc1nc2ccccc2n1C(=O)/C=C/c1ccc(OC)c(OC)c1,115%,102%
COc1cccc(NC(=O)Nc2nnc(CC(=O)Nc3ccccc3)s2)c1,90.4%,85.1%
COC(=O)C1=C(C(=O)OC)[C@@H]2N(Cc3ccccc3)c3ccccc3[C@@]23C[C@@H](C(=O)OC)N(C(=O)c2ccc(Br)cc2)C3=N1,101%,110%
CCOc1ccc(Nc2ncnc3ccc([N+](=O)[O-])cc23)cc1,102%,107%
COc1cccc(/C=N/n2c(C3CCCCC3)n[nH]c2=S)c1,97.2%,106%
c1cncc(CNc2ncnc3ccc(-c4ccoc4)cc23)c1,113%,98.2%
NC1(C(=O)O)CSSC1,112%,103%
CCN(CC)CCN(C(=O)CCS(=O)(=O)c1ccccc1)c1nc2c(C)cc(C)cc2s1,106%,115%
CN(C)CCCN(C(=O)CCSc1ccccc1)c1nc2cc3c(cc2s1)OCO3,106%,116%
Cn1cccc1C(=O)NC(=O)COC(=O)c1ccc(S(C)(=O)=O)c([N+](=O)[O-])c1,92.6%,98.1%
COc1ccc(-c2nc(N3CCOCC3)nc3n[nH]c(N)c23)cc1,117%,104%
Oc1ccc(Br)cc1-c1nc2cnccn2c1NC1CCCC1,101%,97.8%
Oc1ccc(C[C@H]2CNC(=S)N2CC2CCCN2C[C@H](Cc2ccc(O)cc2)N2C[C@H](Cc3ccc(O)cc3)N(CC3CCCCC3)C2=S)cc1 (some centres not stated),101%,105%
O=C(Nc1ccc(Oc2ccc(NC(=O)Nc3ccc([N+](=O)[O-])cc3)cc2)cc1)Nc1ccc([N+](=O)[O-])cc1,101%,114%
Fc1ccc(Nc2ccnc(Nc3ccc(F)cc3)n2)cc1,113%,101%
CC(C)Cc1nc2oc3c(NCC4CCCO4)ncnc3c2c2c1CCC2 (configuration not stated),101%,98.5%
Cc1ccnc(NC(=O)CCCOc2cc(=O)n(C)c3ccccc23)c1,105%,112%
CC1Sc2ccc(Cl)cc2-c2nc(N)ncc21 (configuration not stated),102%,108%
Nc1ncc([N+](=O)[O-])c(N2CCCCCC2)n1,115%,104%
